High-throughput results deposited in PubChem by several laboratories.
This is one part of a sample in which hits are shown more often than they occur.
ARNT TACC3 PPI – ARNT/TACC3 interaction disruption. actives 0.66% (n = 390,000). inhibition, % at 9.99 µM. Q9Y6A5. AlphaScreen His-ARNT PAS-B/GST-TACC3 binding, luminescence; TACC3 fragment carries E629A point mutation;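 active = mean inhibition of replicates at least 50% and at least half of replicates each reaching 50%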;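 note: 0% = complete ARNT plus TACC3 wells and 100% = ARNT alone without TACC3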
PglD inh – inhibitors of Campylobacter jejuni PglD acetyltransferase; purified PglD enzyme, DTNB colorimetric CoA detection; inhibition, % at 12.5 µM; actives 0.098% (n = 360,000); in the data active = inhibition above about 16%, passing the limit was not always enough
ALR inh – blocks human ALR sulfhydryl oxidase activity; P55789; purified ALR, DTT oxidation, H2O2 HRP-luminol luminescence; inhibition, % (no concentration beside the values); actives 3.8% (n = 290,000);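 active = mean replicate inhibition above about 79%, with every replicate also reaching it, limit read from the data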
Target sequence (P55789 whole entry, looked up): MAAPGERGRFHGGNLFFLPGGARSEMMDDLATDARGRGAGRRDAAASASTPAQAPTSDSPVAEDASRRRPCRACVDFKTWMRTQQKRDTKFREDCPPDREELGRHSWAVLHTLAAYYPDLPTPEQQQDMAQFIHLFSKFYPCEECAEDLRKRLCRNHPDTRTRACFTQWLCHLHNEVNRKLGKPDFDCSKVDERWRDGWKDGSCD
ERp5 block – inhibitors of human ERp5. Q15084. ERp5 insulin aggregation, absorbance 650 nm, 90 min. inhibition, % at 9.99 µM. actives 0.05% (n = 350,000). AID 651711;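 active = mean replicate inhibition above about 25%, with every replicate also reaching it, limit read from the data, passing the limit was not always enough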
Target sequence (Q15084 whole entry, looked up): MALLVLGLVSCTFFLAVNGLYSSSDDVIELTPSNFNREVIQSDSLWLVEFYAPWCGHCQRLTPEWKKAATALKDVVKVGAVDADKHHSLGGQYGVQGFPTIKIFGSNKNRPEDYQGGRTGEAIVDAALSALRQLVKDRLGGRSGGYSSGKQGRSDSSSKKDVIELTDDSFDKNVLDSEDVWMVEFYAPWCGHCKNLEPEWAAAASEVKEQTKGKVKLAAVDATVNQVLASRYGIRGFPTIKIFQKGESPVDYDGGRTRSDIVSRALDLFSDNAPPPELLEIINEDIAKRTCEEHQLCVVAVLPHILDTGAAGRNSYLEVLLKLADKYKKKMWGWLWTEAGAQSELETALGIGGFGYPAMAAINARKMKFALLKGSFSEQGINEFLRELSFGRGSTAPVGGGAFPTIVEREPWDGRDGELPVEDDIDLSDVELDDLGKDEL
CendR NRP1 mod – modulators of CendR peptide binding to human neuropilin-1; O14786; FAM-RPARPAR peptide binding to NRP-1, fluorescence polarization; inhibition, % at 25 µM; actives 0.85% (n = 360,000); AID 602438;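 active = inhibition or corrected inhibition above about 18%, plus a signal ratio from 0.5 to 1.5, limit read from the data, passing the limit was not always enough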
PDI turbidity – inhibitors of human protein disulfide isomerase | P07237 | PDI insulin aggregation turbidity, A650, 90 min | inhibition, % at 10 µM | actives 0.052% (n = 350,000) | AID 588391;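 active = mean inhibition across replicates of 30% or more, whatever share of single replicates reach that level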
The depositor's hits bear a star; ? = inconclusive; . = not tested or not shown.

SMILES	ARNT TACC3 PPI	PglD inh	ALR inh	ERp5 block	CendR NRP1 mod	PDI turbidity
Fc1ccc(-c2nc3cnccn3c2NC2CCCC2)cc1	-12.3	.	99.3*	1.7	7.2	-3.5
O=C(C[C@H]1C[C@@H]2c3cc(NC(=O)Nc4ccccc4F)ccc3O[C@@H]2[C@H](CO)O1)NCC(F)(F)F	-6.5	3.5	.	2.0	.	.
Cc1ccc(-n2c(CCC(=O)O)ccc2-c2cccs2)cc1	-10.0	-0.6	94.2*	-3.8	-15.1	8.6
NS(=O)(=O)c1ccc(CCNC(=O)c2cc(-c3ccccc3)nc3ccccc23)cc1	-1.5	8.9	-13.7	.	29.8*	-4.1
Cc1ccc(-c2nc(CS(=O)(=O)CC(=O)N3CCOCC3)c(C)o2)cc1	-2.8	.	-7.8	0.8	-0.6	5.7
O=C(N/N=C/c1ccc(O)cc1)c1cc(C2CC2)[nH]n1	4.9	-2.6	99.2*	0.9	1.5	-3.2
COc1cccc(S(=O)(=O)Nc2ccc3c(c2)C(=O)N(C)[C@H]2CC[C@H](CC(=O)O)O[C@@H]2CO3)c1	-1.0	1.2	.	.	.	.
COc1ccc(NC(=O)c2cccc(-c3ccc(O)cc3)c2)cn1	3.0	-3.6	?	-3.3	41.1*	-11.9
CCCOc1ccc(Cl)cc1CNc1ccccc1	-2.5	.	97.7*	.	0.3	-0.5
Cc1cccc(OCC(=O)Nc2cc(NC(=O)COc3cccc(C)c3C)cc(C(=O)O)c2)c1C	-0.6	1.6	80.4*	-3.3	1.9	13.8
Cc1ccc(C(=O)N/N=C(/CC(=O)c2cccs2)C(F)(F)F)cc1	3.8	1.5	62.2	4.7	-14.0	0.3
Cc1nn(-c2ccccc2)c(C)c1/C=N/n1c(-c2ccccc2Br)n[nH]c1=S	11.2	.	96.2*	-2.6	-10.3	1.3
CC(=O)Nc1ccc(C(=O)OCC(=O)N2CC3(C)CC2CC(C)(C)C3)cc1 (stereo unspecified)	.	0.5	2.6	1.1	-6.6	6.0
Cc1ccc(N2C(=O)[C@@H]3[C@H](C2=O)C2c4ccccc4C=CN2[C@@H]3C(=O)c2ccco2)c(C)c1 (stereo partly specified)	45.1*	3.6	-20.9	.	-24.9	3.3
O=C(O)CCCNc1cc(N2CCN(C(=O)c3ccco3)CC2)c2noc3c2c1C(=O)c1ccccc1-3	45.7*	2.9	18.8	-0.2	-180.7	-0.4
N#C/C(=C/c1ccc(N2CCOCC2)o1)c1ccc(Br)cc1	-1.6	.	91.9*	.	130.9	-5.9
O=C(CSc1nc(O)cc(=O)n1C1CCCC1)Nc1cccc(Cl)c1Cl	-3.9	.	99.1*	8.5	-9.8	2.2
NC(=O)NC(=O)COC(=O)CCCSc1nc2ccccc2s1	-3.8	-0.4	-4.3	5.2	4.1	6.1
CCOC(=O)C1=C(CS(=O)(=O)c2ccc(F)c(C)c2)NC(=O)NC1c1ccc(O)c(O)c1 (stereo unspecified)	2.0	-0.5	98.4*	5.9	1.5	9.9
CO[C@H]1CN(C)C(=O)c2ccc(NC(C)=O)cc2OC[C@H](C)N(C(=O)C2CCOCC2)C[C@H]1C	4.2	1.5	.	5.4	.	.
Cc1noc(C)c1S(=O)(=O)Nc1ccc2c(c1)C(=O)N([C@H](C)CO)C[C@@H](C)[C@@H](CN(C)Cc1ccccc1)O2	17.2	-5.1	.	-0.9	.	.
CCc1nnc(NC(=O)CSc2nnnn2C)s1	-12.6	5.6	99.1*	.	5.6	1.7
C[C@@H]1CN([C@H](C)CO)C(=O)c2cc(NC(=O)Nc3ccc(C(F)(F)F)cc3)ccc2O[C@@H](C)CCCCO[C@@H]1CN(C)C(=O)Cc1ccccc1	-0.9	0.6	.	-4.9	.	.
Cc1ccnc(NC(c2cccnc2)c2ccc3cccnc3c2O)c1 (stereo unspecified)	61.4*	.	3.7	4.5	-1.8	0.0
O=C(Nc1cccc(C(F)(F)F)c1)C1Cc2c(-c3cccc(F)c3)ccnc2O1 (stereo unspecified)	.	0.1	.	8.1	29.9*	-80.1
SMILES	ARNT TACC3 PPI	PglD inh	ALR inh	ERp5 block	CendR NRP1 mod	PDI turbidity
CSc1ccc(NC(=O)NCCN2CCc3ccccc3C2)cc1	12.1	-0.7	97.8*	.	2.0	1.7
CCCN1C[C@H](C)[C@H](OC)CN(C)C(=O)c2cc(NC(=O)C3CC3)ccc2OC[C@H]1C	-5.0	0.6	.	0.9	.	.
O=C(Nc1ccccc1F)N1CCCCN2[C@H](C1)[C@@H](c1ccc(-c3cccnc3)cc1)[C@@H]2CO	-12.5	-13.5	.	0.8	.	.
C[C@@H]1CN([C@H](C)CO)C(=O)c2cc(NC(=O)C3CC3)ccc2O[C@H]1CN(C)C(=O)Nc1cccc2ccccc12	-12.5	-1.3	.	5.5	.	.
O=[N+]([O-])c1cc(S(=O)(=O)Nc2ccccc2)ccc1N1CCN(c2ccc(O)cc2)CC1	.	.	.	-2.1	3.5	25.0
O=C(c1cccc(NC2=NC3CS(=O)(=O)CC3S2)c1)N1CCN(c2ncccn2)CC1 (stereo unspecified)	-6.4	1.9	-0.7	-1.5	6.7	.
N#CCC(=O)Nc1nc(-c2ccc3c(c2)OCCO3)cs1	-1.0	.	99.5*	2.0	4.2	-4.6
O=C(C[C@@H]1CC[C@@H]2[C@H](COC[C@@H](O)CN2C(=O)Nc2cccc(Cl)c2)O1)N1CCCCC1	5.1	-1.7	.	-3.0	.	.
CCOC(=O)C(=O)NNc1ccccc1OC	7.0	.	98.9*	0.9	-5.8	6.3
COc1ccc(C(=O)c2ccccc2Cl)cc1	-5.9	4.1	-16.7	.	-5.3	3.6
O=C(NC(=S)Nc1ccccc1[N+](=O)[O-])c1ccco1	-12.0	.	94.9*	-6.3	-3.3	1.2
C[C@@H]1CN([C@H](C)CO)C(=O)c2cccc(NS(=O)(=O)c3ccccc3)c2O[C@H]1CN(C)S(=O)(=O)c1ccc(Cl)cc1	-2.6	5.8	.	-3.9	.	.
COc1ccc(Cn2c3ccc(OC)cc3c3nc4ccccc4nc32)cc1	-3.3	-2.7	-8.6	.	48.9*	11.7
O=C1CNC[C@@H]2[C@H](c3ccc(C4=CCCCC4)cc3)[C@@H](CO)N12	.	.	.	4.4	.	.
COc1cccc(CN2CC3(C2)CN(C(=O)C2CC2)[C@H](CO)c2[nH]c4cc(OC)ccc4c23)c1	.	.	.	9.3	.	.
C[C@H]1CN([C@@H](C)CO)C(=O)Cc2cc(NS(=O)(=O)c3ccccc3)ccc2O[C@@H]1CN(C)CC1CCCCC1	-4.5	1.3	.	-5.4	.	.
COc1ccc(S(=O)(=O)N(C)C[C@H]2Oc3ncc(C#CC4(O)CCCC4)cc3C(=O)N([C@H](C)CO)C[C@@H]2C)cc1	39.1*	-1.9	.	5.1	.	.
Cc1cc2c(Nc3ccc(O)cc3)ncnc2s1	-3.1	-5.8	93.6*	0.5	13.9	-3.5
Cc1noc(C)c1CSc1ccc(Br)cc1	1.5	1.5	-21.2	-5.7	0.9	11.3
COc1ccc(C=NN=C2c3ccccc3-c3ccccc32)cc1OC	10.0	.	.	-7.2	6.0	1.1
